In the supplement of paper PMC10723795 one finds nucleolar normality score data, which are given here for one compound.

± gives the standard deviation of the averaged measurements.

This assay deals with BJ5TA. The assay can be described thus: nucleolar normality score relative to DMSO (fraction of DMSO control); RPE1 is a non-cancer human cell line; higher = more normal nucleoli (less nucleolar stress). As to the method:
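Selected screen hits were validated in hTERT lines (BJ5TA, CHON-002, RPE1) and cancer lines (DLD1, HCT116). Cells were immunostained for nucleolin and UBF and the nucleolar normality score was measured per field of view, with 4 fields per drug. Scores are normalized to each cell line's own DMSO control. Dose and time are not stated for this panel.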
The compound `CC[C@@]1(O)C(=O)OCc2c1cc1n(c2=O)Cc2cc3ccccc3nc2-1` [Camptothecin] returned a nucleolar normality score of 0.473 ± 0.03.
